Menin MLL FP FL: displaces fluorescein MLL peptide from human menin | Fluorescence polarization, fluorescein-MLL peptide displacement from menin | FP activity change, % at 61.4 µM | 290,000 tested, under 10 active; active means well fitted curve in the direction sought with a large enough effect in the polarisation, not every such curve was filed as active; inconclusive means small, poorly fitted or top-dose-only effect, or effect the other way, or a change in a side signal; inactive means no such curve, though single readings can be large or run the other way; the % refers to the polarisation; further: % of control where 0% means no effect
TRPV1 PAM: human TRPV1 potentiation; Q8NER1; TRPV1-expressing cells, Fluo-8 calcium influx, capsaicin EC20 potentiation; potentiation, % at 8.33 µM; 320,000 tested, 0.02% active; AID 540277; in the data active means potentiation above about 80%; inconclusive means between about 30% and that limit; further: 0% is about no effect
Target sequence (Q8NER1 whole entry, looked up): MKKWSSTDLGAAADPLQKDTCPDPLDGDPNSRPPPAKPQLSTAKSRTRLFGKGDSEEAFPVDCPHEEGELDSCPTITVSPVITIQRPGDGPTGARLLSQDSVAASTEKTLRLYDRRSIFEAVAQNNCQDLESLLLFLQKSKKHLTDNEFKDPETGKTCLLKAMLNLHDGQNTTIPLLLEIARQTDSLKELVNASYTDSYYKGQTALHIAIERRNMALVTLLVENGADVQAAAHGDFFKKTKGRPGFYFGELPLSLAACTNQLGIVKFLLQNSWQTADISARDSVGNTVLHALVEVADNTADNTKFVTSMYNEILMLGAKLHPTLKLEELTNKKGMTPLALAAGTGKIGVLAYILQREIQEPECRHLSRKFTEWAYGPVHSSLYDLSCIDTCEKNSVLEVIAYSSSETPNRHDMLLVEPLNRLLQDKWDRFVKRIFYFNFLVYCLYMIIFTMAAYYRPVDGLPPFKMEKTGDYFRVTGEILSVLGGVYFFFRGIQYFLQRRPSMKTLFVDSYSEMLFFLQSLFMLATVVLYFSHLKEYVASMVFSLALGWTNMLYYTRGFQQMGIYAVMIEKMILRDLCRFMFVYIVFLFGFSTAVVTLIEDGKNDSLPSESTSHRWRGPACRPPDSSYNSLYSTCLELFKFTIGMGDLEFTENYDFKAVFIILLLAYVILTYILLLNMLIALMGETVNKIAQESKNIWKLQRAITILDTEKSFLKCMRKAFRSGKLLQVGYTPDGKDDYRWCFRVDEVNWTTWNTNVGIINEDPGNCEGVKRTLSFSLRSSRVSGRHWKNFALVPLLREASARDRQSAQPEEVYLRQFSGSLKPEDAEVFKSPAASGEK
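Cells expressing TRPV1 were dye-loaded with Fluo-8 and read kinetically: 10 s baseline, 3 min after compound (agonist portion), then 2 min after EC20 capsaicin (allosteric enhancer portion). Calcium-bound dye fluorescence at 480/520 nm.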
Menin MLL FP TR: menin-MLL binding inhibition, Texas Red mutant peptide | O00255 | Potency, µM (titrated, usually from 61.6 µM), inactives show at the top dose FP activity change, negative = inhibition, actives largely listed as inhibitors | 270,000 tested, 0.23% active | Menin + Texas Red MLL mutant peptide, fluorescence polarization; active means well fitted inhibition curve with a large enough effect in the polarisation, with a control signal flat, not every such curve was filed as active; inconclusive means small, poorly fitted or top-dose-only effect, or effect the other way, or a change in a side signal; inactive means no such curve, though single readings can be large or run the other way; the % refers to the polarisation; further: potency means the concentration at half of the fitted maximal effect; % of control where 0% means no effect
MLL CXXC-DNA inh: blocks binding of human MLL CXXC domain to DNA; MLL-CXXC / FITC-HOXA9 DNA fluorescence polarization; Q03164; 290,000 tested, 0.037% active; Potency, µM (highest dose often 115 µM), for inactives: at the highest dose activity change, negative = inhibition, actives largely listed as inhibitors; active means well fitted inhibition curve with a large enough effect in the polarisation, with a control signal flat, not every such curve was filed as active; inconclusive means small, poorly fitted or top-dose-only effect, or effect the other way, or a change in a side signal; inactive means no such curve, though single readings can be large or run the other way; the % refers to the polarisation; further: potency means the concentration at half of the fitted maximal effect
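Steps: dispense CXXC domain solution (7 uM) → pin compounds or unlabeled HOX-A9 DNA control → 5 min ambient → add FLSN-HOX-A9 solution (50 nM) → spin → 30 min ambient → fluorescence polarization. Tris pH 7.5/NaCl/DTT/BSA buffer.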
TRPV1 ag: human TRPV1 agonism | Q8NER1 | activation, % at 8.33 µM | 320,000 tested, 0.19% active | TRPV1-expressing cells, Fluo-8 calcium influx, agonist mode; in the data active means activation above about 80%; inconclusive means between about 30% and that limit; further: 0% is about no effect
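TRPV1-expressing cells were cultured overnight at 35.5C and loaded with Fluo-8 calcium dye for 40 to 90 min at room temperature. After a 10 s baseline, compound was added and calcium influx was read kinetically for 3 min (ex 480/em 520 nm).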
MLL CXXC Fl: disrupts human MLL CXXC domain binding to DNA. MLL CXXC-DNA binding, fluorescein FP. shares compounds with MLL CXXC-DNA inh. Potency, µM (top dose mostly 345 µM), for inactives: at the top dose activity change, negative = inhibition, hits mostly inhibitors. 200 tested, 70% active; further: potency means the concentration at half of the fitted maximal effect; nearly all actives have a fitted effect of over 80% in size
MLL CXXC FP-TR: MLL CXXC-DNA interaction inhibition, Texas Red FP. Potency, µM (titrated, usually from 345 µM), for the others: at the top dose activity change, negative = inhibition, actives largely listed as inhibitors. 200 tested, 40% active. shares compounds with MLL CXXC-DNA inh. AID 624161. MLL CXXC-DNA binding, Texas Red fluorescence polarization; further: potency means the concentration at half of the fitted maximal effect; on the % scale 0 is the no-effect control and ±100 the full control effect; nearly all actives have a fitted effect of over 75% in size
MLL CXXC HTRF: disrupts human MLL CXXC domain binding to DNA by HTRF. shares compounds with MLL CXXC-DNA inh. MLL CXXC-DNA binding, HTRF, biochemical. Potency, µM (doses to about 172 µM), for the others: at the highest dose activity change, negative = inhibition, most hits filed as inhibitors. 210 tested, 30% active. AID 624162; further: on the % scale 0 is the no-effect control and ±100 the full control effect; nearly all actives have a fitted effect of over 80% in size
The depositor's hits bear a star; ? = inconclusive; nt = no result shown; [ ] = remark or other dose. A selection: hits, their analogues and other compounds. The true share with any hit is near 0.32%. Unless noted, the call rests on the fitted dose curve; in most records, active means well fitted inhibition curve with a large enough effect; inconclusive means small, poorly fitted or top-dose-only effect; inactive means no such curve, though single readings can be large or run the other way.

SMILES | Menin MLL FP FL | TRPV1 PAM | Menin MLL FP TR | MLL CXXC-DNA inh | TRPV1 ag | MLL CXXC Fl | MLL CXXC FP-TR | MLL CXXC HTRF
Nc1c(N=Nc2ccc(-c3ccc(N=Nc4cc(S(=O)(=O)O)c5ccccc5c4N)cc3)cc2)cc(S(=O)(=O)O)c2ccccc12 | ? | nt | ? | 35.5µM* | nt | 22.5µM* | 25.2µM* | 9.68µM*
C=C(C(=O)O)[C@@H]1CC[C@@]2(C)CCC[C@](C)(O)[C@@H]2C1 | -0.4 | nt | 3.8% | nt | nt | nt | nt | nt
O=C1CCCC2=C1Sc1ccc(Cl)cc1N2 | ? | 16.9 | nt | ? | 12.8 | nt | nt | nt
COC(=O)C1=C(C(=O)OC)[C@@H]2Nc3ccccc3[C@@]23C[C@@H](C(=O)OC)N(S(=O)(=O)c2ccc(OC)cc2)C3=N1 | 0.7[11.7 µM] | nt | 5.2%[11.7 µM] | nt | nt | nt | nt | nt
O=C(CSc1nc2ccccc2c(=O)n1Cc1ccc(F)cc1)NCc1cccs1 | 3.2 | -29.0 | 9.6% | 7.94µM* | 13.9 | 1.7% | 47.9% | 0.9%
